# Data published in PubChem BioAssay AID1159580 (chemical genetic matrix, 2015).
# Hit rate of the full screen: of about 5,500 compounds, about 2,000 (36%) were called active. Roughly 18% stayed inconclusive and do not appear here. The list shows a part of the results. A number with no mark means an inactive call. Cut-off read from the data, not from the text of the source: active = normalized growth mostly below about 0.91 (no sharp cut-off); inconclusive = no clear call, values can overlap the other calls; inactive = mostly above about 0.92.
# Experiment: chemical genetic growth profiling, strain panel (AID 1159580);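 note: tested at 20 µM; growth read once vehicle control cultures reached saturation at 30 °C; 1 = growth at the plate median or of vehicle wells; lower values mean less growth of the strain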
# Details: S. cerevisiae deletion strains, growth OD
# [1] = locus YAL040C, strain CLN3, active compounds read low
# [2] = locus YCL061C, strain MRC1 (second series), active compounds read low
# [3] = locus YER002W, strain NOP16, active compounds read low
# [4] = locus YMR263W, strain SAP30, active compounds read low
# [5] = locus YNL153C, strain GIM3, active compounds read low
# [6] = locus YNL175C, strain NOP13, active compounds read low
# [7] = locus YNL197C, strain WHI3, active compounds read low
# [8] = locus YNL224C, strain SQS1, active compounds read low
# [9] = locus YNL322C, strain KRE1, active compounds read low
# [10] = locus YOR083W, strain WHI5 (second series), active compounds read low
# [11] = locus YPL055C, strain LGE1, active compounds read low
# [12] = locus YPL241C, strain CIN2, active compounds read low
# [13] = locus YAR019C, strain CDC15, active compounds read low
# [14] = locus YBL105C, strain PKC1, active compounds read low
# [15] = locus YBR135W, strain CKS1, active compounds read low
# [16] = locus YBR136W, strain MEC1, active compounds read low
# [17] = locus YBR160W, strain CDC28, active compounds read low
# [18] = locus YDL017W, strain CDC7, active compounds read low
# [19] = locus YDL028C, strain MPS1, active compounds read low
# [20] = locus YDL101C, strain DUN1, active compounds read low
# [21] = locus YDL108W, strain KIN28, active compounds read low
# [22] = locus YDL132W, strain cdc53, active compounds read low
# [23] = locus YDL214C, strain PRR2, active compounds read low
# [24] = locus YDR052C, strain DBF4, active compounds read low
# [25] = locus YDR054C, strain cdc34, active compounds read low
# [26] = locus YDR226W, strain ADK1, active compounds read low
# [27] = locus YDR477W, strain SNF1, active compounds read low
# [28] = locus YER123W, strain YCK3, active compounds read low
# [29] = locus YER133W, strain GLC7, active compounds read low
# [30] = locus YFL009W, strain cdc4, active compounds read low
# [31] = locus YFL029C, strain CAK1, active compounds read low
# [32] = locus YFR003C, strain YPI1, active compounds read low
# [33] = locus YFR019W, strain FAB1, active compounds read low
# [34] = locus YFR028C, strain CDC14, active compounds read low
# [35] = locus YGR040W, strain KSS1, active compounds read low
# [36] = locus YGR052W, strain FMP48, active compounds read low
# [37] = locus YGR092W, strain DBF2, active compounds read low
# [38] = locus YHR030C, strain SLT2, active compounds read low
# [39] = locus YHR079C, strain IRE1, active compounds read low
# [40] = locus YHR082C, strain KSP1, active compounds read low
# [41] = locus YHR205W, strain SCH9, active compounds read low
# [42] = locus YIL147C, strain SLN1, active compounds read low
# [43] = locus YJL095W, strain BCK1, active compounds read low
# [44] = locus YJL128C, strain PBS2, active compounds read low
# [45] = locus YJL157C, strain FAR1, active compounds read low
# [46] = locus YJR016C, strain ILV3, active compounds read low
# [47] = locus YJR066W, strain TOR1 (second series), active compounds read low
# [48] = locus YJR066W, strain TOR1, active compounds read low
# [49] = locus YKL048C, strain ELM1, active compounds read low
# [50] = locus YKL067W, strain YNK1, active compounds read low
# [51] = locus YKL101W, strain HSL1, active compounds read low
# [52] = locus YKL193C, strain SDS22, active compounds read low
# [53] = locus YKL203C, strain TOR2, active compounds read low
# [54] = locus YLR113W, strain HOG1, active compounds read low
# [55] = locus YLR133W, strain CKI1, active compounds read low
# [56] = locus YLR403W, strain SFP1, active compounds read low
# [57] = locus YML070W, strain DAK1, active compounds read low
# [58] = locus YMR001C, strain CDC5, active compounds read low
# [59] = locus YMR205C, strain PFK2 (second series), active compounds read low
# [60] = locus YMR277W, strain FCP1, active compounds read low
# [61] = locus YNL006W, strain LST8, active compounds read low
# [62] = locus YNL020C, strain ARK1, active compounds read low
# [63] = locus YNL161W, strain CBK1, active compounds read low
# [64] = locus YNL183C, strain NPR1, active compounds read low
# [65] = locus YNL207W, strain RIO2, active compounds read low
# [66] = locus YNL222W, strain SSU72, active compounds read low
# [67] = locus YNL307C, strain MCK1 (second series), active compounds read low
# [68] = locus YOL078W, strain AVO1, active compounds read low
# [69] = locus YOL136C, strain PFK27, active compounds read low
# [70] = locus YOR061W, strain CKA2, active compounds read low
# [71] = locus YOR119C, strain RIO1, active compounds read low
# [72] = locus YOR231W, strain MKK1, active compounds read low
# [73] = locus YOR329C, strain SCD5, active compounds read low
# [74] = locus YPL031C, strain PHO85, active compounds read low
# [75] = locus YPL153C, strain RAD53, active compounds read low
# [76] = locus YPL204W, strain HRR25, active compounds read low
# [77] = locus YPL209C, strain IPL1, active compounds read low
# [78] = locus YPL256C, strain CLN2, active compounds read low
# [79] = locus YPR025C, strain CCL1, active compounds read low
# [80] = locus YPR106W, strain ISR1, active compounds read low
# [81] = locus YPR111W, strain DBF20, active compounds read low
# [82] = strain NNK1, active compounds read low
# [83] = strain TSCII, active compounds read low
# [84] = locus YAL013W, strain DEP1, active compounds read low
# [85] = locus YDR363W, strain ESC2, active compounds read low
# [86] = locus YGR078C, strain PAC10, active compounds read low
# [87] = locus YMR307W, strain GAS1, active compounds read low
compound,measurement,setting,value
C#CC(N)CCC(=O)O (stereo not given),normalized growth,[1],1.02
same,normalized growth,[2],1.01
same,normalized growth,[3],1.01
same,normalized growth,"locus YGR229C, strain SMI1, active compounds read low",1.01
same,normalized growth,[4],1.01
same,normalized growth,[5],1
same,normalized growth,[6],1.02
same,normalized growth,[7],1.02
same,normalized growth,[8],1
same,normalized growth,[9],1.01
same,normalized growth,[10],0.988
same,normalized growth,[11],0.989
same,normalized growth,[12],1.01
S=C(NNc1ccccc1)Nc1cc(Cl)ccc1Cl,normalized growth,[13],0.963
same,normalized growth,[14],0.958
same,normalized growth,[15],0.96
same,normalized growth,[16],0.962
same,normalized growth,[17],0.963
same,normalized growth,[18],0.962
same,normalized growth,[19],0.97
same,normalized growth,[20],0.963
same,normalized growth,[21],0.974
same,normalized growth,[22],0.959
same,normalized growth,[23],0.953
same,normalized growth,[24],0.966
same,normalized growth,[25],0.939
same,normalized growth,[26],0.985
same,normalized growth,[27],0.945
same,normalized growth,[28],0.921
same,normalized growth,[29],0.958
same,normalized growth,[30],0.974
same,normalized growth,[31],0.95
same,normalized growth,[32],0.961
same,normalized growth,[33],1
same,normalized growth,[34],0.965
same,normalized growth,[35],0.94
same,normalized growth,[36],1.02
same,normalized growth,[37],0.726
same,normalized growth,[38],0.853
same,normalized growth,[39],0.909
same,normalized growth,[40],0.935
same,normalized growth,[41],0.938
same,normalized growth,[42],0.965
same,normalized growth,[43],0.918
same,normalized growth,[44],0.967
same,normalized growth,[45],0.947
same,normalized growth,[46],0.961
same,normalized growth,[47],0.934
same,normalized growth,[48],0.894
same,normalized growth,[49],0.951
same,normalized growth,[50],0.976
same,normalized growth,[51],0.957
same,normalized growth,[52],0.955
same,normalized growth,[53],1
same,normalized growth,[54],0.874
same,normalized growth,[55],0.955
same,normalized growth,[56],0.936
same,normalized growth,[57],0.948
same,normalized growth,[58],0.959
same,normalized growth,[59],0.98
same,normalized growth,[60],0.957
same,normalized growth,[61],0.971
same,normalized growth,[62],0.964
same,normalized growth,[63],0.956
same,normalized growth,[64],0.957
same,normalized growth,[65],0.946
same,normalized growth,[66],0.957
same,normalized growth,[67],0.914
same,normalized growth,[68],0.958
same,normalized growth,[69],0.953
same,normalized growth,[70],0.909
same,normalized growth,[71],0.958
same,normalized growth,[72],0.928
same,normalized growth,[73],0.952
same,normalized growth,[74],0.925
same,normalized growth,[75],0.922
same,normalized growth,[76],0.938
same,normalized growth,[77],0.964
same,normalized growth,[78],0.893
same,normalized growth,[79],0.96
same,normalized growth,[80],0.964
same,normalized growth,[81],0.973
same,normalized growth,[82],0.964
same,normalized growth,[83],0.957
S=C(Nc1cc(Cl)c(Cl)cc1Cl)Nc1ccccc1Br,normalized growth,[13],0.958
same,normalized growth,[14],0.969
same,normalized growth,[15],0.964
same,normalized growth,[16],0.953
same,normalized growth,[17],0.961
same,normalized growth,[18],0.963
same,normalized growth,[19],0.953
same,normalized growth,[20],0.977
same,normalized growth,[21],0.958
same,normalized growth,[22],0.96
same,normalized growth,[23],0.884
same,normalized growth,[24],0.97
same,normalized growth,[25],0.969
same,normalized growth,[26],0.947
same,normalized growth,[27],0.875
same,normalized growth,[28],0.833
same,normalized growth,[29],0.87
same,normalized growth,[30],0.963
same,normalized growth,[31],0.949
same,normalized growth,[32],0.969
same,normalized growth,[33],0.899
same,normalized growth,[34],0.943
same,normalized growth,[35],0.861
same,normalized growth,[36],0.848
same,normalized growth,[37],0.77
same,normalized growth,[38],0.67 (active)
same,normalized growth,[39],0.82
same,normalized growth,[40],0.822
same,normalized growth,[41],0.812
same,normalized growth,[42],0.939
same,normalized growth,[43],0.796
same,normalized growth,[44],0.927
same,normalized growth,[45],0.898
same,normalized growth,[46],0.961
same,normalized growth,[47],0.848
same,normalized growth,[48],0.786
same,normalized growth,[49],0.911
same,normalized growth,[50],0.892
same,normalized growth,[51],0.842
same,normalized growth,[52],0.96
same,normalized growth,[53],0.913
same,normalized growth,[54],0.828 (active)
same,normalized growth,[55],0.861
same,normalized growth,[56],0.754
same,normalized growth,[57],0.86
same,normalized growth,[58],0.957
same,normalized growth,[59],0.873
same,normalized growth,[60],0.959
same,normalized growth,[61],0.984
same,normalized growth,[62],0.844
same,normalized growth,[63],0.977
same,normalized growth,[64],0.791
same,normalized growth,[65],0.962
same,normalized growth,[66],0.97
same,normalized growth,[67],0.839
same,normalized growth,[68],0.962
same,normalized growth,[69],0.854
same,normalized growth,[70],0.749
same,normalized growth,[71],0.869
same,normalized growth,[72],0.846
same,normalized growth,[73],0.975
same,normalized growth,[74],0.873
same,normalized growth,[75],0.837
same,normalized growth,[76],0.848
same,normalized growth,[77],0.966
same,normalized growth,[78],0.809 (active)
same,normalized growth,[79],0.966
same,normalized growth,[80],0.942
same,normalized growth,[81],0.935
same,normalized growth,[82],0.961
same,normalized growth,[83],0.953
NC(CCCP(=O)(O)O)C(=O)O (stereo not given),normalized growth,[84],0.993
same,normalized growth,[1],1.01
same,normalized growth,[2],1
same,normalized growth,[85],1.09
same,normalized growth,[3],0.993
same,normalized growth,[86],1.02
same,normalized growth,[4],1
same,normalized growth,[87],0.982
same,normalized growth,[6],1.01
same,normalized growth,[7],1
same,normalized growth,[8],1.02
same,normalized growth,[9],1
same,normalized growth,[10],1.01
same,normalized growth,[11],0.977
same,normalized growth,[12],0.993
O=C1NC(c2cccc([N+](=O)[O-])c2)=CCN1c1ccccc1O,normalized growth,[84],0.998
same,normalized growth,[1],0.994
same,normalized growth,[2],1.01
same,normalized growth,[85],1.01
same,normalized growth,[3],1
same,normalized growth,[86],1.02
same,normalized growth,"locus YJR075W, strain HOC1, active compounds read low",1.01
same,normalized growth,[4],1
same,normalized growth,[87],1
same,normalized growth,[5],1.05
same,normalized growth,[6],1
same,normalized growth,[7],1.01
same,normalized growth,[8],0.995
same,normalized growth,[9],0.998
same,normalized growth,[10],1.01
